# Candida biofilm = clotrimazole potentiators killing Candida biofilms, primary screen, with clotrimazole, Alamar Blue. 85,000 tested, 0.14% active. C. albicans biofilm + clotrimazole. AID 834, 2007. inhibition, % at 6 µM;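 active means inhibition above 20%; inactive means inhibition below 20%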;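 further: preformed 24 hr biofilms exposed to compound for 48 hr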
# Measles CPE = compounds protecting cells from measles virus cytopathic effect, primary screen, measles RdRp inhibitor project, single point, MLSMR library, absorbance | Measles virus-infected cells, CPE protection | protection (pct of control), % at 4 µM | 140,000 tested, 1.5% active | AID 841, 2007; in the data active means protection mostly above about 24%, no sharp cut-off; inactive means mostly below about 26%
# sEH inh = soluble epoxide hydrolase inhibitors, primary screen, biochemical, human sEH | Bifunctional epoxide hydrolase 2 (Homo sapiens), P34913 | recombinant human sEH enzymatic activity assay | inhibition, % at 2 µM | 91,000 tested, 0.34% active | AID 707, 2007; in the data active means inhibition above about 80%
# Target sequence (P34913 whole entry, looked up): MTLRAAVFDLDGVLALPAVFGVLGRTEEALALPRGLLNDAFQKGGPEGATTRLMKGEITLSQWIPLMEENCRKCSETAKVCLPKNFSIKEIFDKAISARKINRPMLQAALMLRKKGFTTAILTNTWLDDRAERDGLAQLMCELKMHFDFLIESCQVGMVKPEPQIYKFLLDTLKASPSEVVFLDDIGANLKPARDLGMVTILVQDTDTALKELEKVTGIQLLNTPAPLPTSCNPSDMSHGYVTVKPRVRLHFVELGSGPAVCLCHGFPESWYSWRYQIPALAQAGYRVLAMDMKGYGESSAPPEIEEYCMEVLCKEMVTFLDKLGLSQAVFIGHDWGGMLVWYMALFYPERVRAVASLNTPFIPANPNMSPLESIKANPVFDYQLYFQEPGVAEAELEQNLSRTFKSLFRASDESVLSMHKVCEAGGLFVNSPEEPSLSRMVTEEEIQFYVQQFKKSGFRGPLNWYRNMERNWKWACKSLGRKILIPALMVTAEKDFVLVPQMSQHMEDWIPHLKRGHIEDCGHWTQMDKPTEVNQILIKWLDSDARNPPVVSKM
# cytoskel mod = modifiers of F-actin cytoskeleton organization, primary screen, imaging, HUVEC, phalloidin staining, high-content imaging | HUVEC TNFa F-actin phalloidin imaging | inhibition, % at 2 µM | 91,000 tested, 0.18% active | AID 836, 2007;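 active means inhibition above the batch mean plus 3 SD and confirmed as a hit by visual image inspection, cut at about 30% in these data, passing the limit was not always enough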
# sEH activator = soluble epoxide hydrolase activators, primary screen, biochemical, human sEH; purified human sEH enzymatic activity, activator screen; 91,000 tested, 0.04% active; activation, % at 2 µM; Bifunctional epoxide hydrolase 2 (Homo sapiens), P34913; in the data active means activation above about 37%
# Hits are given with their value; 0 = inactive; - = no result given. The list is not random: actives were taken first. Their share in the collection is about 1.9%.
SMILES,Candida biofilm,Measles CPE,sEH inh,cytoskel mod,sEH activator
CC(=O)NN1C(=O)c2ccc(Oc3cccc([N+](=O)[O-])c3)cc2C1=O,-,0,0,0,0
O=C(O)CSc1nnc(-c2ccccc2)o1,0,33,0,0,0
Cc1nnc(SCC(=O)NCc2ccc3c(c2)OCO3)[nH]c1=O,0,0,-,-,-
Cc1nnc(Sc2nc3ccccc3o2)c2ccccc12,0,26,0,0,0
O=C(Nc1ccc(Cl)cc1)C1=Cc2ccccc2OC1,0,0,0,0,0
Cc1ccc(O)c(C(CC(=O)N2CCCC2)c2ccccc2)c1 (stereo unspecified),0,29,-,-,-
CCOc1ccc(-c2nnc3ccc(SCC(=O)Nc4nc5ccccc5s4)nn23)cc1,-,0,-,-,-
COc1ccc(S(=O)(=O)Cc2ccc(C(=O)NCc3ccc(F)cc3)o2)cc1,0,31.7,0,0,0
CCN(CC)S(=O)(=O)c1ccc(C(=O)NNC(=O)C2CCN(S(=O)(=O)c3ccc(Cl)cc3)CC2)cc1,-,0,-,-,-
O=C(CSc1nc(-c2ccc(F)cc2)cs1)N1CCc2ccccc21,-,0,0,0,0
N#Cc1c(N)nc(SCC(=O)NCc2ccc3c(c2)OCO3)c(C#N)c1-c1cccs1,0,0,0,60.1,0
Cc1cc(SCC(=O)c2cc3ccccc3o2)nc2ccccc12,0,0,0,0,0
COC(=O)C1=C(NC(=O)CCCCl)CCS1,-,50,-,-,-
Cc1ccc2[nH]c(=O)c(C(c3nnnn3CCc3ccccc3)N3CCOCC3)cc2c1 (stereo unspecified),0,0,0,0,0
COc1cc(C)c(C)cc1S(=O)(=O)N1CCCCC1c1cccnc1 (stereo unspecified),0,51,0,0,0
O=C(OCC(=O)N1CCN(C(=O)c2ccco2)CC1)C1=COCCO1,0,23,-,-,-
COc1ccc2c(CC(=O)NCc3ccc4c(c3)OCO4)coc2c1,0,0,0,0,0
CCC(Sc1nc2ccccc2s1)C(=O)Nc1nnc(C)s1 (stereo unspecified),-,0,0,0,0
CC1(C)NC(=O)N(CCCOc2ccc(Br)cc2Cl)C1=O,0,56.8,0,0,0
CN(C)/C=C(\C(=O)c1ccc(F)cc1F)c1nnnn1-c1ccccc1,-,0,-,-,-
O=C(C1=C(O)C(=O)N(Cc2ccco2)C1c1ccccc1)c1cccs1 (stereo unspecified),0,0,0,0,0
O=C(/C=C/c1cc2c(cc1Br)OCO2)NCc1ccc(F)cc1,-,0,0,0,0
CCNC(=O)/C(C#N)=C/c1c(N2CCN(Cc3ccc4c(c3)OCO4)CC2)nc2c(C)cccn2c1=O,-,0,-,-,-
CCOC(=O)C1=NN(C(C)=O)C2(CC(=O)N(c3cccc(C)c3)C2=O)C1 (stereo unspecified),-,0,-,-,-
COC(=O)N1[C@H](C)C=C[C@]1(Cc1ccccc1)C(=O)O,-,0,-,-,-
SMILES,Candida biofilm,Measles CPE,sEH inh,cytoskel mod,sEH activator
C=C(C)CSc1nc(N)c2c(C)c(C)sc2n1,0,0,0,0,0
CC(Sc1nc2ccccc2s1)C(=O)Nc1nnc(C(C)C)s1 (stereo unspecified),0,0,0,0,37
CN(C)S(=O)(=O)c1ccc(S(=O)(=O)N2CCN(CCC#N)CC2)cc1,0,0,-,-,-
Cn1c(=O)cc(SCC(=O)NCCCN2CCOCC2)c2ccccc21,0,0,-,0,-
COc1ccc(CCNC(=O)Cn2cc(C(F)(F)F)cc(Cl)c2=O)cc1OC,-,0,-,-,-
Cc1cc(/C=N/n2cnnc2)c(C)n1-c1ccc(OCc2ccc(Cl)cc2)cc1,0,48,0,0,0
CC(C)C[C@H](NC(=O)Nc1cccc(Br)c1)C(=O)O,-,63,-,-,-
COc1ccccc1/C=N/NC(=O)CCn1cnc2ccccc21,-,0,-,-,-
O=c1[nH]nc(Sc2ncnc3sccc23)n1CCc1ccccc1,0,0,0,0,0
Cc1noc(C)c1COc1cccc(C(=O)OCC(=O)NC(=O)c2ccc(OC(F)F)cc2)c1,-,0,-,-,-
CC(C)(C)NC(=O)c1ccc2nccnc2c1,0,52,0,0,0
CCn1c(SCC(=O)Nc2ccc(S(N)(=O)=O)cc2)nnc1-c1cccc(OC)c1,0,0,0,0,0
O=C(O)CCN1C(=O)C2C3C=CC(C3)C2C1=O (stereo unspecified),0,0,0,0,0
C=CCN=c1scc(-c2ccccc2)n1/N=C/c1ccccn1,-,50,-,-,-
O=C1C[C@@H](c2ccc(O)cc2)Oc2cc(O)cc(O)c21,-,31,-,-,-
CCc1c(O)cc(=O)n(-c2ccccc2)c1-c1ccccc1,-,25.9,-,-,-
O=c1oc2ccccc2n1CCc1ccccc1,0,0,0,0,0
CC(C)(C)NC(=O)COC(=O)/C=C/c1ccccc1[N+](=O)[O-],-,0,0,0,0
COc1cccc(NC(=O)C(NCC(C)(C)CN(C)C)c2ccccc2)c1 (stereo unspecified),-,46,0,0,0
O=C(NCC(c1cccs1)N1CCOCC1)c1ccccc1NS(=O)(=O)c1cccc([N+](=O)[O-])c1 (stereo unspecified),-,32,-,-,-
CC1Cc2ccccc2N1C(=O)CO/N=C/c1ccc(OC(F)F)cc1 (stereo unspecified),-,0,-,-,-
CC(C)N1C(=O)/C(=C\c2nc3ccccc3c(=O)[nH]2)c2ccccc21,-,0,-,-,-
CCCc1cc(=O)[nH]c(SCc2cc(Cl)ccc2OC(F)F)n1,0,0,-,0,-
CC(C)c1ccc(NC(=O)N2CCC(c3nc4ccccc4o3)CC2)cc1,0,0,96,0,0
CCCCC(=O)NC1=C(C(=O)OC)SCC1,-,0,-,-,-
SMILES,Candida biofilm,Measles CPE,sEH inh,cytoskel mod,sEH activator
O=C(CC(CC(=O)c1ccccc1)C(=O)O)c1ccccc1,0,0,0,0,0
CN(C)CCCOC(=O)COc1ccc(C(C)(C)C)cc1,-,25,-,-,-
COc1cccc(C2=NOC(C(=O)NCc3ccccc3)C2)c1 (stereo unspecified),0,23,0,0,0
O=C(COc1ccc2ccccc2c1)NCCNC(=O)COc1ccc2ccccc2c1,0,84.5,0,0,0
Cn1c(=O)n(C)c2cc([N+](=O)[O-])c(N3CCN(S(=O)(=O)c4ccc5ccccc5c4)CC3)cc21,-,32.8,0,0,0
CC(=O)c1ccc(OCc2ccc(Oc3c(Cl)cccc3[N+](=O)[O-])cc2)cc1,-,0,-,-,-
CS/C(=N/S(=O)(=O)c1ccc(C)cc1)c1ccccc1,-,17.9,-,-,-
CCOC(=O)C1CCN(C(c2cccnc2)c2c(NC(=O)c3ccco3)sc(C)c2C)CC1 (stereo unspecified),0,67,0,0,0
Cc1[nH]c2ccc(Br)cc2c(=O)c1CN1CCOCC1,0,0,0,0,0
CCOC(=O)CSc1nc2cc(C(=O)N3CCC(C(N)=O)CC3)ccc2c(=O)n1-c1ccccc1,0,0,0,0,0
O=C(NCCc1ccccc1)c1cc(S(=O)(=O)N2CCOCC2)ccc1F,-,0,0,0,0
COc1ccc(CNC(=O)/C=C/c2cc3c(cc2Br)OCO3)cc1,-,0,86,0,0
Cc1nn(-c2ccccc2)c(Cl)c1/C=N/NC(=O)c1cccnc1,-,44,-,-,-
O=C(Nc1nc(-c2ccc(Cl)s2)cs1)c1ccncc1,-,57.9,0,0,0
O=C(Nc1nc(-c2cccs2)cs1)c1cccc(S(=O)(=O)N2CCCCC2)c1,0,32.3,0,0,0
COc1ccccc1/C=C/C=N/n1c(-c2cc(C)[nH]n2)n[nH]c1=S,-,57,-,-,-

# High-throughput results: PubChem BioAssay, several laboratories
